Laboratory results published in PubChem BioAssay (Tox21).
Inconclusive results are not listed. Activity calls are given as the source filed them. Unless noted, the call rests on the fitted dose curve; in most records, active means well fitted curve in the direction sought with a large enough effect in the repeat runs; inconclusive means weak or mixed curves; inactive means no such curve, though single readings can be large; an effect the other way counts as inactive or inconclusive.

Legend:
[1] = qHTS assay to identify small molecule antagonists of the thyroid receptor (TR) signaling pathway - cell viability counter screen (AID 743064); further: nearly all actives have a fitted effect of over 50% in size
Procedure, shortened: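 GH3.TRE-Luc rat pituitary cells carrying a TRE-luciferase reporter were treated with compound plus 1 nM T3 (final) for 23.5 h at 37 °C. Viability was then read in the same wells by CellTiter-Fluor fluorescence after a further 30 min.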

[2] = tested on: thyroid hormone receptor (rat, GH3 cells); experiment: qHTS assay to identify small molecule agonists of the thyroid receptor (TR) signaling pathway (AID 743066; calls by dose curve)
[3] = qHTS assay to identify small molecule antagonists of the estrogen receptor alpha (ER-alpha) signaling pathway - cell viability counter screen (AID 743074; calls by dose curve;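 further: HEK293 cells carrying ER-alpha-UAS-bla reporter stimulated with 17beta-estradiol; nearly all actives have a fitted effect of over 45% in size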)
[4] = qHTS assay to identify small molecule antagonists of the estrogen receptor alpha (ER-alpha) signaling pathway using the BG1 cell line - cell viability counter screen (AID 743081);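 further: compound given together with 17beta-estradiol as the ER stimulus; series mostly up to about 70 µM; nearly all actives have a fitted effect of over 45% in size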
Aromatase (Homo sapiens) = Aromatase (Homo sapiens) (UniProt P11511); experiment: qHTS assay to identify aromatase inhibitors (AID 743083); further: series mostly up to about 70 µM; nearly all actives have a fitted effect of over 55% in size
[5] = qHTS assay to identify aromatase inhibitors - cell viability counter screen (AID 743084);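 further: cells stimulated with testosterone during compound exposure; nearly all actives have a fitted effect of over 55% in size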
[6] = biological target: Aryl hydrocarbon receptor (Homo sapiens) (UniProt P35869); experiment: qHTS assay to identify small molecule that activate the aryl hydrocarbon receptor (AhR) signaling pathway (AID 743085);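 further: HG2L7.5c1 human HepG2 liver cells with stably integrated DRE-driven firefly reporter; series mostly up to about 70 µM; nearly all actives have a fitted effect of over 15% in size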
Procedure, shortened: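 HepG2 cells (HG2L7.5c1) stably carrying a firefly luciferase reporter driven by 20 dioxin responsive elements were exposed to compound for 24 h at 37C after a 5 h settling period; luminescence rise (ONE-Glo) indicated activation.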

[7] = biological target: Peroxisome proliferator-activated receptor gamma (Homo sapiens) (UniProt P37231); experiment: qHTS assay to identify small molecule agonists of the peroxisome proliferator-activated receptor gamma (PPARg) signaling pathway (AID 743094; active means well fitted activation curve with a large enough effect in the signal ratio in the repeat runs, not every such curve was filed as active; the % refers to the signal ratio)
Procedure, shortened: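 Beta-lactamase FRET fluorescence was the read-out after a 1 h room-temperature substrate step, following 17 h compound treatment at 37C of HEK293H cells expressing a UAS-driven bla reporter responsive to PPARg.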

[8] = biological target: Peroxisome proliferator-activated receptor gamma (Homo sapiens) (UniProt P37231); experiment: qHTS assay to identify small molecule antagonists of the peroxisome proliferator-activated receptor gamma (PPARg) signaling pathway (AID 743191; calls by dose curve; further: series mostly up to about 63 µM; nearly all actives have a fitted effect of over 30% in size)
Procedure, shortened: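 Beta-lactamase reporter under UAS control in HEK293H PPARg-bla cells; compound treatment 17 h at 37C. Read-out: fluorescence intensity after 1 h room-temperature incubation with LiveBLAzer B/G FRET substrate.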

[9] = qHTS assay for small molecule agonists of the antioxidant response element (ARE) signaling pathway (AID 743202; active means well fitted activation curve with a large enough effect in the signal ratio in the repeat runs, not every such curve was filed as active; the % refers to the signal ratio)
Procedure, shortened: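 An ARE-responsive beta-lactamase gene stably integrated in HepG2 cells serves as reporter. After 5 h plating and 16 h compound incubation at 37 C, fluorescence of the B/G FRET substrate was measured.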

[10] = qHTS assay for small molecule agonists of the antioxidant response element (ARE) signaling pathway - cell viability counter screen (AID 743203; calls by dose curve; further: nearly all actives have a fitted effect of over 55% in size)
Procedure, shortened: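 HepG2 cells carrying ARE-driven beta-lactamase; 2,000 cells/well; 5 hrs plating; compound pinned from DMSO; 16 hrs 37C/5% CO2; CellTiter-Glo added; 30 min RT; luminescence.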

[11] = qHTS assay for small molecule activators of the heat shock response signaling pathway - cell viability counter screen (AID 743209); further: nearly all actives have a fitted effect of over 50% in size
Procedure, shortened: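 Luminescence from CellTiter-Glo, added after the beta-lactamase FRET read, gave the viability signal. Cells were HSE-bla HeLa treated with DMSO-dissolved compounds for 5 h at 37 C following overnight plating.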

[12] = qHTS assay for small molecule activators of the heat shock response signaling pathway (AID 743210; active means well fitted activation curve with a large enough effect in the signal ratio in the repeat runs, with a control signal flat, not every such curve was filed as active; the % refers to the signal ratio;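 further: HeLa cells with beta-lactamase reporter driven by heat shock elements; series mostly up to about 63 µM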)
Procedure, shortened: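 In HSE-bla HeLa cells, 5 h compound incubation (37 C) precedes addition of LiveBLAzer B/G substrate; after 2.5 h at room temperature, fluorescence intensity indicates reporter induction.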

[13] = qHTS assay to identify small molecule antagonists of the thyroid receptor (TR) signaling pathway (AID 743065); further: series mostly up to about 70 µM; nearly all actives have a fitted effect of over 55% in size
Procedure, shortened: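 Antagonism measured as loss of luciferase signal in GH3 cells stably carrying a TRE-luciferase reporter, co-treated with compound and T3 (1 nM final) for 23.5 h at 37 C. Viability was read in the same well by CellTiter-Fluor.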

[14] = biological target: Estrogen receptor (Homo sapiens) (UniProt P03372); experiment: qHTS assay to identify small molecule antagonists of the estrogen receptor alpha (ER-alpha) signaling pathway (AID 743069; active means well fitted curve in the direction sought with a large enough effect in the signal ratio in the repeat runs, not every such curve was filed as active; the % refers to the signal ratio)
Procedure, shortened: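 Compound effects are measured against 17beta-estradiol stimulation in HEK293 cells with a UAS-controlled beta-lactamase reporter for ER-alpha. Exposure lasts 18 hr at 37C; LiveBLAzer B/G FRET substrate follows for 2 hr at room temperature.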

[15] = biological target: Estrogen receptor (Homo sapiens) (UniProt P03372); experiment: qHTS assay to identify small molecule agonists of the estrogen receptor alpha (ER-alpha) signaling pathway (AID 743075; calls by dose curve)
[16] = biological target: Estrogen receptor (Homo sapiens) (UniProt P03372); experiment: qHTS assay to identify small molecule agonists of the estrogen receptor alpha (ER-alpha) signaling pathway using the BG1 cell line (AID 743079); further: nearly all actives have a fitted effect of over 20% in size
[17] = qHTS assay to identify small molecule antagonists of the estrogen receptor alpha (ER-alpha) signaling pathway using the BG1 cell line (AID 743080; calls by dose curve;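 further: BG1 cells stimulated with 17beta-estradiol alongside compound; series mostly up to about 70 µM; nearly all actives have a fitted effect of over 25% in size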)
Procedure, shortened: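 Seeding, 24 h rest, compound transfer from DMSO, 17beta-estradiol addition, 21.5 h incubation, CellTiter-Fluor (30 min, 37 C), then ONE-Glo (30 min, room temperature): this sequence was run on BG1-Luc-4E2 reporter cells.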

[18] = qHTS assay to identify small molecule that activate the aryl hydrocarbon receptor (AhR) signaling pathway - cell viability counter screen (AID 743086);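 further: HepG2 liver cells carrying the AhR DRE luciferase reporter; series mostly up to about 70 µM; nearly all actives have a fitted effect of over 45% in size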
Procedure, shortened: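 Cytotoxicity counter screen: CellTiter-Fluor signal (30 min, 37 C) in 4000 HepG2 cells/well carrying the DRE-luciferase reporter, following 24 h compound exposure at 37 C.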

[19] = qHTS assay to identify small molecule antagonists of the peroxisome proliferator-activated receptor gamma (PPARg) signaling pathway - cell viability counter screen (AID 743194); further: nearly all actives have a fitted effect of over 55% in size
Procedure, shortened: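 Viability was measured as CellTiter-Glo luminescence in GeneBLAzer PPARg UAS-bla HEK293H cells. These cells had been exposed 17 h at 37 C to compounds together with rosiglitazone at 50 nM final, with the beta-lactamase readout taken in the same wells.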
On the % scale 0 is the no-effect control and ±100 the full control effect.

Sequence of Peroxisome proliferator-activated receptor gamma (Homo sapiens) (P37231 whole entry, looked up): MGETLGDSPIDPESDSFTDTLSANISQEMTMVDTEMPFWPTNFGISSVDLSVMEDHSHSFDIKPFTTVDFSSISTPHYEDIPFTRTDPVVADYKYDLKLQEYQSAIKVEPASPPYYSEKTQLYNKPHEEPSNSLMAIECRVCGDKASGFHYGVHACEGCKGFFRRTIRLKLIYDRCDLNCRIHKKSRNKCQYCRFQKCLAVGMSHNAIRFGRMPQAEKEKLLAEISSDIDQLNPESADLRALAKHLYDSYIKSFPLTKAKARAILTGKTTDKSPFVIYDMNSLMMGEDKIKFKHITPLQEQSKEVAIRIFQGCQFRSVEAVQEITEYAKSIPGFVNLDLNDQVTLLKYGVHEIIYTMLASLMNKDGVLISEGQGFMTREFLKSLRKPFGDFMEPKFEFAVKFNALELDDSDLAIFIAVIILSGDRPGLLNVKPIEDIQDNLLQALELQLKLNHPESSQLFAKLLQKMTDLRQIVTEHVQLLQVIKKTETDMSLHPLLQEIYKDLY
Sequence of Aromatase (Homo sapiens) (P11511 whole entry, looked up): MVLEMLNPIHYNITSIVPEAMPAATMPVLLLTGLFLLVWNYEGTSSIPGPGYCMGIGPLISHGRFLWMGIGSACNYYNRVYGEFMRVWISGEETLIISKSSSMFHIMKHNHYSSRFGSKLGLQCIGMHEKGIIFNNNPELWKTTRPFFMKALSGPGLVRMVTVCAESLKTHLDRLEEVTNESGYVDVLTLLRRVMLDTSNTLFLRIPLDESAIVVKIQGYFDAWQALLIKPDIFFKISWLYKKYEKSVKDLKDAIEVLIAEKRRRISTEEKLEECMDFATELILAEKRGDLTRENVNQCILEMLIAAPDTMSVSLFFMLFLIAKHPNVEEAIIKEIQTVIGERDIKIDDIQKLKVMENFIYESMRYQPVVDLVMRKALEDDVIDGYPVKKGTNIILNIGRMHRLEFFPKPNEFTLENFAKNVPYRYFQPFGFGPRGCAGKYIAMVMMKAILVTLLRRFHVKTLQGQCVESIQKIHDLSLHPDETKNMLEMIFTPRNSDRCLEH
Sequence of Estrogen receptor (Homo sapiens) (P03372 whole entry, looked up): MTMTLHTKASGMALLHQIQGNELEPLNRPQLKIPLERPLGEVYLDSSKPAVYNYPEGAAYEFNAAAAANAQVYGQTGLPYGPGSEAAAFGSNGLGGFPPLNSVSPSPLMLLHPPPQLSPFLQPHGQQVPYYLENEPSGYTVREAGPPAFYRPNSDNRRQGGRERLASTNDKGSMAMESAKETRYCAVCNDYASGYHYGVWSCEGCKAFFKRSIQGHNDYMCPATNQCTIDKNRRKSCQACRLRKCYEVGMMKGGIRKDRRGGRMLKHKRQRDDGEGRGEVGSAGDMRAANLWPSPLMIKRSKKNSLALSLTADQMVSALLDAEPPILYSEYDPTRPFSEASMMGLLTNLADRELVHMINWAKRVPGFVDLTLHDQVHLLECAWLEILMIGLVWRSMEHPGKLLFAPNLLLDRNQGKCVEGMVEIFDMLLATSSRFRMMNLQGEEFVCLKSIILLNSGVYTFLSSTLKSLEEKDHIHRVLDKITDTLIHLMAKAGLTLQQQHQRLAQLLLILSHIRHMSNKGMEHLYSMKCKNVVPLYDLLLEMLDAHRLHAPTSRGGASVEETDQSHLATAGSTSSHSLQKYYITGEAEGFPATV
Sequence of Aryl hydrocarbon receptor (Homo sapiens) (P35869 whole entry, looked up): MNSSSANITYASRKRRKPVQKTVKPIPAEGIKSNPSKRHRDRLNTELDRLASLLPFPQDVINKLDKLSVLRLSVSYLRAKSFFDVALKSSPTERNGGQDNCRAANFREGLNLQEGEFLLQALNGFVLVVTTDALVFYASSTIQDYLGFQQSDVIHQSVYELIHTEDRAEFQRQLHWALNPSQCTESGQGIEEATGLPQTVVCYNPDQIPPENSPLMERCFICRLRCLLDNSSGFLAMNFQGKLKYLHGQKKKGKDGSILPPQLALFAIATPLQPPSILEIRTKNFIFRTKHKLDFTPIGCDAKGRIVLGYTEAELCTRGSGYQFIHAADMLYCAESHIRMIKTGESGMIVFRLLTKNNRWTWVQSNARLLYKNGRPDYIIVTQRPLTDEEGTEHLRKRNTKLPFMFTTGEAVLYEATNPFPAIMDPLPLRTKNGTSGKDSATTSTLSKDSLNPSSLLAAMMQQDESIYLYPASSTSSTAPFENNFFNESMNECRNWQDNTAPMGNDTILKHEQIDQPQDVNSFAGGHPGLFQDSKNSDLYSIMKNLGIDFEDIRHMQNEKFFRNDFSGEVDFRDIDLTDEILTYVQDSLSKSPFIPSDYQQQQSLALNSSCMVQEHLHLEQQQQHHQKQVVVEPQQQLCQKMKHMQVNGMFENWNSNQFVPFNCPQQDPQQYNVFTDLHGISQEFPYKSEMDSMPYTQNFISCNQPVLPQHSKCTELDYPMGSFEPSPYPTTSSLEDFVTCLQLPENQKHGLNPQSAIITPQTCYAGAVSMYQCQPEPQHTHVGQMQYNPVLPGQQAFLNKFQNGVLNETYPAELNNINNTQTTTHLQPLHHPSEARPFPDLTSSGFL

COC(=O)c1ccc(C)cc1C1=NC(C)(C(C)C)C(=O)N1 (stereo not drawn)
inactive: Potency [1] | outcome [2] | outcome [3] | Potency [4] | Potency (Aromatase (Homo sapiens)) | Potency [5] | Potency [6] | outcome [7] | Potency [8] | Potency [9] | Potency [10] | outcome [11] | outcome [12]

CC(C)(CC(=O)O)C(=O)O
inactive: Potency [13] | outcome [2] | outcome [14] | outcome [3] | Potency [15] | Potency [16] | outcome [17] | Potency [4] | Potency (Aromatase (Homo sapiens)) | Potency [5] | Potency [6] | Potency [18] | outcome [7] | Potency [8] | outcome [19] | Potency [9] | Potency [10] | outcome [11] | outcome [12]

O=C(O)CN(CCOCCOCCN(CC(=O)O)CC(=O)O)CC(=O)O
inactive: Potency [1] | outcome [2] | outcome [3] | Potency [4] | Potency (Aromatase (Homo sapiens)) | Potency [5] | Potency [6] | Potency [18] | outcome [7] | ratio activity, negative = inhibition [8] -4.72% [at 0.55 µM] | activity change, negative = cytotoxicity [19] 11.4% [at 0.55 µM] | viability change, negative = cytotoxic [10] 1.75% [at 0.756 µM] | activity change, negative = cytotoxicity [11] -15.4% [at 0.55 µM] | activation [12] 0.198% [at 0.55 µM]

CCCCCCCCS(=O)(=O)Cl
inactive: Potency [1] | outcome [2] | outcome [3] | Potency [4] | Potency (Aromatase (Homo sapiens)) | Potency [6] | Potency [18] | outcome [7] | Potency [8] | outcome [19] | Potency [10] | outcome [11] | outcome [12]

CC(=O)OCC(=O)[C@@]1(O)CC[C@H]2[C@@H]3CCC4=CC(=O)CC[C@]4(C)[C@H]3C(=O)C[C@@]21C
inactive: outcome [14] | Potency [15] | Potency [16] | Potency [4] | Potency (Aromatase (Homo sapiens)) | Potency [5] | Potency [18] | outcome [19] | Potency [10]

CCCCCCCCCCCC
inactive: Potency [13] | outcome [2] | outcome [17] | Potency [4] | Potency (Aromatase (Homo sapiens)) | Potency [5] | Potency [6] | Potency [18] | outcome [7] | Potency [8] | outcome [19] | Potency [10] | outcome [11]

CCS(=O)(=O)c1ccc(OC)c(C(=O)OC)c1
inactive: outcome [19] | Potency [9] | Potency [10] | outcome [11] | outcome [12]

C[C@](N)(Cc1ccc(O)cc1)C(=O)O
inactive: outcome [14] | outcome [3] | Potency [15] | Potency [16] | outcome [17] | Potency [4] | Potency (Aromatase (Homo sapiens)) | Potency [5] | Potency [6] | Potency [18] | outcome [7] | activity change, negative = cytotoxicity [19] 4.13% [at 5.95 µM] | activation [9] 6.12% [at 8.36 µM] | viability change, negative = cytotoxic [10] -15% [at 8.36 µM] | activity change, negative = cytotoxicity [11] 1.38% [at 5.95 µM] | activation [12] 0.673% [at 5.95 µM]

CCc1cccc2c(CCO)c[nH]c12
inactive: Potency [8] | outcome [19] | Potency [9] | Potency [10] | outcome [11] | outcome [12]
